High-throughput results as filed in PubChem.
The list is not random: actives were taken first. Their share in the collection is about 7.4%.
FLuc counter – firefly luciferase modulation, counter-screen for miR-21 project. actives 6.9% (n = 360,000). Potency, µM (series often up to 57.5 µM), actives largely listed as inhibitors. purified FLuc, Km substrates, luminescence inhibition. P08659; also: nearly all actives have a fitted effect of over 55% in size
Target sequence (P08659 whole entry, looked up): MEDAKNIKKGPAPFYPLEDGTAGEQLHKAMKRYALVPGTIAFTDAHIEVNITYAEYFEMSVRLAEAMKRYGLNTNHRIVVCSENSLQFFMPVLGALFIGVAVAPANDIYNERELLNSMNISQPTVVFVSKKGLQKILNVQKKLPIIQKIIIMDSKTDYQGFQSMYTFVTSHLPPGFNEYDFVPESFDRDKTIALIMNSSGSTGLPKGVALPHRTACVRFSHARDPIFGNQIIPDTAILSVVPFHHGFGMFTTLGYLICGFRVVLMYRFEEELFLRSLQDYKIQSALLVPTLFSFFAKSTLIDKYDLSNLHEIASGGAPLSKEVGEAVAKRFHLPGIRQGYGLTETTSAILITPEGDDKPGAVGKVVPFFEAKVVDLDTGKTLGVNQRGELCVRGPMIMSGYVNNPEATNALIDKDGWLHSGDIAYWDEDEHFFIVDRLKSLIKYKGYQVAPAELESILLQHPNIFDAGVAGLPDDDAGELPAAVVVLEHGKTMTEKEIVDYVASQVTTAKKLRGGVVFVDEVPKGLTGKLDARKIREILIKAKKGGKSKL
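Purified P. pyralis luciferase (10nM final) with 10uM D-luciferin and 10uM ATP (Km levels) in 50mM Tris acetate pH 7.5, 10mM Mg acetate, 0.01% Tween-20, 0.05% BSA; qHTS 6-point titration, ~60 µM downward; luminescence read.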
SMN2 splice enh – enhancers of SMN2 splice variant expression; Potency, µM (highest dose often 46.1 µM), usual class: activators; HEK293 SMN2-luciferase splicing reporter, luminescence, 30-36 h; actives 2.8% (n = 210,000); AID 1458; also: nearly all actives have a fitted effect of over 55% in size
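qHTS luciferase splicing reporter: luminescence rises when SMN2 exon 7 is included in transfected HEK293 cells. Compound exposure lasted 30-36 h at 37C, with 4.5 mM final sodium butyrate as control, followed by a ONE-Glo read.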
NPC1 prom act – activates the NPC1 promoter | Huh7 NPC1 promoter luciferase reporter, 24 h | Potency, µM (highest dose often 9.22 µM), most hits filed as activators | actives 2.4% (n = 320,000); also: nearly all actives have a fitted effect of over 60% in size
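Cells: Huh7 expressing luciferase under the NPC1 promoter, 1500/well. Seeded 2 h, compound added, incubated 24 h at 37 °C. Luciferase reagent, 10 min ambient, then luminescence.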
ELG1 genotoxic – genotoxicity induction in ELG1-luciferase HEK293T cells; HEK293T ELG1-luciferase reporter, luminescence, 16 h; Potency, µM (doses to about 46 µM), hits mostly activators; actives 1.3% (n = 330,000); also: nearly all actives have a fitted effect of over 60% in size
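Luminescence read-out: rising ELG1-luciferase signal, reflecting elevated ELG1 protein under genetic stress, flags genotoxic compounds. Cells were treated for 16 hr at 37 °C before ONE-Glo detection.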
Rab9 prom act – Rab9 promoter activation | actives 2.8% (n = 320,000) | Huh7 Rab9 promoter-luciferase reporter, luminescence, 24 h | AID 485297 | Potency, µM (titrated, usually from 9.22 µM), hits mostly activators; also: nearly all actives have a fitted effect of over 60% in size
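Promoter activation is measured as luciferase luminescence in Huh7 cells stably transfected with a Rab9 promoter–luciferase construct, following 24 h compound exposure at 37 °C and 10 min reagent incubation at ambient temperature.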
A number is an active result; i = inactive; ? = inconclusive; nt = no result given. Calls follow the shape of the dose curve; as a rule, active = well fitted curve in the direction sought with a large enough effect; inconclusive = small, poorly fitted or top-dose-only effect, or another doubt; inactive = no such curve, though single readings can be large; an effect the other way counts as inactive or inconclusive.

SMILES	FLuc counter	SMN2 splice enh	NPC1 prom act	ELG1 genotoxic	Rab9 prom act
Cc1cc(C)c2c(n1)sc1c(=O)n(CC(=O)c3ccccc3)cnc12	11µM	nt	?	?	?
Cn1c(N)c(C(=O)COC(=O)Cc2ccc(Cl)cc2)c(=O)n(C)c1=O	i	nt	i	i	i
O=C(COc1ccccc1[N+](=O)[O-])N/N=C/c1cccc(OC(=O)c2ccc3c(c2)OCO3)c1	i	?	i	?	i
CCn1c(=O)c2sccc2n2c(CCC(=O)Nc3ccc(F)cc3)nnc12	i	i	nt	nt	nt
N#Cc1ccc(/C=N/NC(=O)c2cc(-c3cccs3)nc3ccccc23)cc1	6.7µM	i	i	i	i
CN(C)S(=O)(=O)c1cccc(NC(=O)COC(=O)c2cc(=O)c3ccccc3o2)c1	i	nt	i	i	i
Cc1nc2cnc(Oc3ccccc3)nc2n(CCC#N)c1=O	nt	i	nt	nt	nt
O=C(CCl)Nc1ccccc1C(=O)Nc1ccc2c(c1)OCO2	i	nt	0.71µM	i	0.4µM
CCN1C(=O)C2(c3ccccc31)c1c(oc3ccccc3c1=O)C(=O)N2CCOC (stereo not given)	i	i	nt	nt	nt
Cc1ccc(C(=O)/C=C/Nc2ccc(S(=O)(=O)Nc3cc(C)nc(C)n3)cc2)cc1	?	nt	i	i	i
O=C(N/N=C/c1cccnc1)c1cccc(NC(=O)c2ccc(Cl)cc2)c1	i	nt	i	i	i
CC(=O)Nc1ccc2nc(-c3cc(C)ccc3C)[nH]c2c1	?	i	nt	nt	nt
N#C/C(=C\c1cc(Cl)cc(Cl)c1)c1cccnc1	nt	i	nt	nt	nt
Cc1ccccc1NC(=O)c1cc(=O)c2ccccc2o1	i	i	i	i	i
COc1ccc(C(=O)NNC(=S)Nc2ccccc2)cc1	11µM	11µM	2.5µM	?	0.56µM
O=S(=O)(O)c1cc2oc(-c3ccccc3)nc2c2ccccc12	9.5µM	nt	i	i	i
CC(C)Oc1cccc(C(=O)NC(=S)Nc2ccccc2)c1	2.4µM	11µM	?	?	3.2µM
COc1ccc(OC)c(/C=C/C(=O)c2ccc3c(c2)OCCO3)c1	2.39µM	nt	i	i	i
O=C(N/N=C/c1ccco1)c1cc(C2CC2)nc2ccccc12	i	i	i	i	i
COC(=O)[C@@H]1CCCN1C(=O)CCc1nnc(CCc2c[nH]c3ccccc23)o1	17µM	nt	i	i	i
COc1ccc(C(=O)Nc2ccccc2C(=O)N2CCOCC2)cc1OC	i	nt	i	i	i
Cc1cc(O)c(C(=O)/C=C/c2ccccc2Br)c(=O)o1	?	nt	i	i	i
Cc1c(N=Cc2nc3ccccc3[nH]2)c(=O)n(-c2ccccc2)n1C	13µM	i	i	i	i
Cc1ccc(NC(=O)c2ccc(Cl)cc2Cl)cc1O	8.5µM	nt	?	?	?
COc1ccc(-c2nc(SCC(=O)NC3CCCCC3)n[nH]2)cc1	15.1µM	nt	i	i	i
SMILES	FLuc counter	SMN2 splice enh	NPC1 prom act	ELG1 genotoxic	Rab9 prom act
COc1ccc(/C=C/C(=O)c2ccc(O)cc2O)cc1	nt	i	nt	nt	nt
Cc1sc2nc(-c3cccnc3)nc(Cl)c2c1-c1ccccc1	17µM	?	?	i	i
Brc1ccccc1-c1nc2c3ccccc3ncn2n1	?	nt	?	i	3.2µM
CC(=O)Nc1ccccc1OCc1nnc(-c2ccc(Cl)cc2)o1	?	?	i	i	i
CSc1nnc2c(n1)OC(C)=Nc1ccccc1-2	i	i	i	i	i
O=[N+]([O-])c1ccc(N2CCOCC2)cc1O	i	nt	i	i	i
Oc1ccc2ccccc2c1C=NCc1cn2ccsc2n1	19µM	i	i	i	i
Cc1ccccc1NC(=O)c1cccc(C(F)(F)F)c1	i	i	i	i	i
Cc1ccc(N/C=C/C(=O)c2ccccc2)cc1Br	0.6µM	nt	4µM	?	3.2µM
Cc1ccccc1-c1nc2cc(NC(=O)Cc3ccc(Cl)cc3)ccc2o1	i	i	nt	nt	nt
CCCOc1ccc(/C=N/NC(=O)c2nnn(-c3nonc3N)c2-c2cccs2)cc1OC	11µM	nt	i	i	i
Cc1o[nH]c(=O)c1CCC(N)C(=O)O (stereo not given)	nt	i	nt	nt	nt
CCOc1ccc(NC(=O)CSc2nccn2C)cc1	?	?	i	?	?
COc1cc(/C=N\Nc2nncn2N)ccc1OC(C)=O	?	nt	i	i	i
CC(CN1CCCCC1)OC(=O)c1ccc2c(c1)OCCO2 (stereo not given)	?	nt	i	?	i
Cc1cc(C(=O)CN2CCC(C)CC2)c(C)n1-c1ccc(F)cc1	9.5µM	13µM	?	?	1.4µM
Cc1ccc(NC(=O)C(=O)NCCCN2CCCC2=O)cc1	12µM	nt	2.24µM	2.06µM	1.41µM
CC1CN/C(=C\C(=O)c2ccc(Cl)cc2)C(=O)N1 (stereo not given)	2.4µM	3.2µM	0.4µM	?	0.5µM
CC(=O)c1sc(Nc2cccc(C)c2)nc1C	21µM	?	i	?	?
CC(C)(C)c1ccc(-c2nc(C#N)c(N3CCC(C(N)=O)CC3)o2)cc1	21.3µM	nt	i	i	i
CCC(C)NC(=O)CNC(=O)c1nn(-c2ccc(OC)cc2OC)c(=O)c2ccccc12 (stereo not given)	i	nt	i	i	i
Cc1ccc(-c2noc(-c3cc4ccccc4oc3=O)n2)cc1	6.01µM	i	i	?	i
COc1ccc(OCCCn2c(=O)oc3ccc(C)cc32)cc1	i	?	nt	nt	nt
CCc1nnc(NC(=O)c2sc3nc4cc(C)ccc4cc3c2N)s1	9.5µM	i	i	i	i
Cc1ccc(Cl)cc1N1CCN(C(=O)C2CCN(S(=O)(=O)c3cn(C)cn3)CC2)CC1	i	nt	nt	nt	nt
SMILES	FLuc counter	SMN2 splice enh	NPC1 prom act	ELG1 genotoxic	Rab9 prom act
Cc1ccc(N=CC2=C(O)CC(c3ccco3)CC2=O)cc1 (stereo not given)	11µM	i	i	i	i
CN(Cc1ccc(Cl)c(Cl)c1)C(=O)CN1C(=O)NC2(CCCC2)C1=O	i	nt	i	i	i
CCOC(=O)Cn1cncc1-c1ccc([N+](=O)[O-])cc1	23.9µM	?	i	i	?
N#Cc1ccccc1Sc1ccccc1C(=O)NCC(c1ccco1)N1CCCC1 (stereo not given)	i	nt	i	i	i
COC(=O)c1ccc(NC(=O)c2cc(S(=O)(=O)N3CCc4ccccc43)cn2C)cc1	i	nt	nt	nt	nt
COc1ccc(S(=O)(=O)Nc2cccc(-c3ccc(N4CCCC4)nn3)c2)cc1F	13µM	nt	nt	nt	nt
COc1ccc(NC(=S)NC(=O)c2ccccc2)cn1	13µM	nt	?	?	1.8µM
COc1cccc(Nc2nc(-c3sc(C)nc3C)cs2)c1	19µM	nt	i	i	i
Cc1nn(-c2ccccc2)c(OC(=O)C(C)C)c1Sc1ccc(Cl)cc1	13.5µM	i	nt	nt	nt
CC(C)(C)c1ccc(C(=O)Nc2cccnc2)cc1	2.7µM	nt	2.8µM	2.3µM	4µM
COc1ccc(-n2nc(C(=O)N3CCN(c4ccccc4OC)CC3)c3c4ccccc4n(C)c3c2=O)cc1	i	i	nt	nt	nt
